Source: PubChem (several laboratories)
This is a sample that favours compounds with a hit; in the whole collection about 2.8% have one here.
LMP1 NFkB inh = reduces LMP1-driven NF-kappaB luciferase signal; LMP1-induced NF-kappaB luciferase reporter cells, luminescence; AID 504558; 350,000 tested, 0.69% active; inhibition, % at 12.5 µM; in the data active = inhibition above about 41%;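 note: 0% = neutral control wells and 100% = reference inhibitor control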
HIF-2a inh = inhibitors of HIF-2a. 786-0 RCC cells HIF-2a reporter, luciferase luminescence, overnight. inhibition, % at 18.8 µM. 360,000 tested, 0.72% active. AID 624352;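 active = inhibition of the luminescence signal of 40% or more relative to plate controls, in a single-dose primary screen at 18.75 µM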
PAX8 reporter = inhibitors of PAX8 transcriptional activity in RMG-I cells | inhibition, % at 12.6 µM | 360,000 tested, 1.2% active | RMG-I TPO-luciferase reporter, SteadyGlo, 24 h;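 active = mean replicate inhibition at least 60% with every replicate also reaching 60%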;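 note: luciferase light reporting Pax8 driven TPO promoter activity; plate controls were median of neutral control wells for no effect and mitoxantrone controls for full effect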
Shn3 3UTR inh = Schnurri-3 reporter inhibition in Clone20 osteoblasts. 360,000 tested, 0.52% active. Clone20 osteoblast Shn3 3'UTR firefly luciferase, 24 h. inhibition, % at 12.5 µM;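 active = mean inhibition of at least 75% with every replicate also reaching 75%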;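 note: 0% = median of neutral control wells and 100% = pilot-screen positive control compound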
MITF TRPM1 inh = inhibitors of MITF-driven TRPM1 promoter in melanoma cells | inhibition, % at 12.5 µM | 330,000 tested, 0.83% active | SK-MEL-5 TRPM1 promoter luciferase, 24 h;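 active = mean inhibition across replicates of 60% or more, whatever share of single replicates reaches that level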
Peg3 promoter = reduces Peg3 promoter-driven luciferase expression in HeLa; HeLa PEG-Prom luciferase reporter, luminescence, overnight; inhibition, % at 20 µM; 360,000 tested, 1.7% active; AID 588405;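 active = inhibition of at least 50% at 20 µM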
Starred values were filed as active, the others as inactive; . = not tested or not shown.

SMILES	LMP1 NFkB inh	HIF-2a inh	PAX8 reporter	Shn3 3UTR inh	MITF TRPM1 inh	Peg3 promoter
COC(=O)C1=C(c2cc3ccccc3s2)C[C@@H]2CC[C@H]1N2C(=O)NCc1ccc(C(F)(F)F)cc1	-6	24	66*	55	1	38
O=C1CC(=O)N(c2ccc(Cl)cc2)C(=O)N1	64*	6	0	16	12	4
COc1ccc2c3c1OC1C(=O)CC[C@@]4(O)[C@@H](C2)N(C)CC[C@]314 (some centres not stated)	-12	-2	.	-5	18	50*
Cc1cc(C)cc(N2C(=O)NC(=O)/C(=C\C=C\c3ccco3)C2=O)c1	-30	40*	66*	52	94*	67*
CN(C)CC#Cc1ccc([C@@H]2[C@H](CO)N3CCCCN(C(=O)Cc4ccccn4)C[C@@H]23)cc1	.	.	-1	.	.	.
CN1CCN(Cc2nc3ccccc3n2C)CC1	0	6	-14	2	6	4
Cc1cccc(S(=O)(=O)N2[C@@H]3Cn4c(ccc(-c5ccccc5)c4=O)[C@H]2[C@@H](C(=O)O)[C@@H]3CO)c1	.	.	-7	.	.	.
N#Cc1cccc(-c2ccc([C@@H]3[C@H]4CN(C(=O)Cc5ccncc5)CCCCN4[C@H]3CO)cc2)c1	.	.	0	.	.	.
COC(=O)[C@@H]1[C@@H](CO)[C@@H]2Cn3c(ccc(-c4ccccc4F)c3=O)[C@H]1N2Cc1cccnc1	.	.	-12	.	.	.
C[C@H](CO)N1C[C@H](C)[C@H](CN(C)C(=O)Oc2cccc3ccccc23)OCc2cn(nn2)CCCC1=O	.	.	11	.	.	.
CCc1ccc(N2C(=O)NC(=O)/C(=C\C=C\c3ccco3)C2=O)cc1	-8	24	42	39	102*	91*
Cc1c2ccncc2c(C)c2c1[nH]c1ccccc12	11	-9	.	17	89*	102*
C=C1C(=O)O[C@@H]2C[C@@H](C)[C@H]3C=CC(=O)[C@]3(O)C[C@@H]12	-29	9	45	-21	14	28
C=CC1CN2CCC1C[C@@H]2CO (some centres not stated)	.	.	-15	.	.	.
C=CC[C@@H](CC/C=C/C=C/CC/C=C\[C@@H]1CSC([C@@H]2C[C@@H]2C)=N1)OC	14	17	.	14	67*	-10
CC(=O)OC1CC(OC2C(O)CC(OC3C(O)CC(OC4CCC5(C)C(CCC6C5CCC5(C)C(C7=CC(=O)OC7)C(O)CC65O)C4)OC3C)OC2C)OC(C)C1OC1OC(CO)C(O)C(O)C1O (configuration not stated)	30	69*	104*	8	86*	108*
COC1CCC(OC2CC(C3(C)CCC4(CC(O)C(C)C(C(C)/C=C(\C)C(=O)C(C)CC(C)C(=O)O)O4)O3)OC3(OC(C4OC(O)(CO)C(C)CC4C)CC3C)C2C)OC1C (configuration not stated)	-10	74*	106*	79	84*	98*
C=CCN1C(=S)N[C@@H]2c3ccccc3O[C@@]1(C)[C@@H]2C(=O)OCC	.	.	3	.	.	.
COc1ccc(C[C@H]2NC[C@H](O)[C@H]2OC(C)=O)cc1	91*	91*	103*	94*	83*	94*
O=C(Cc1cccnc1)N1CCCCN2[C@H](CO)[C@H](c3ccc(C#CC4CC4)cc3)[C@@H]2C1	.	.	8	.	.	.
CC(=O)O[C@H]1CC[C@@]2(C)C(=CC[C@@H]3[C@@H]2CC[C@]2(C)C(=O)CC[C@@H]32)C1	10	2	.	72	-7	7
CC(C)c1ccc(N2C(=O)CC(=O)NC2=O)cc1	-5	13	23	-10	8	12
C=C(C)[C@@]12OC3(c4ccccc4)O[C@@H]1C1[C@@H]4O[C@]4(CO)[C@@H](O)[C@]4(O)C(=O)C(C)=C[C@H]4[C@@]1(O3)[C@H](C)[C@H]2OC(=O)/C=C/C=C/c1ccccc1 (some centres not stated)	-169	-7	.	-12	9	100*
c1cnc(OCCN2CC2)cn1	-6	8	87*	-7	-4	-8
CCCCCC[N+](=O)[O-]	-3	14	.	-4	7	-6
